We go through 54 sequences from the supplement of paper PMC10338343.

± gives the standard deviation.

For assay [1], the system named is MILI (PIWIL2) piRISC loaded with L1MC piRNA (26 nt). Kind of assay: pre-steady-state target cleavage rate (min^-1); guide: L1MC piRNA 5'p-UAACUAAAUACUAUGCAAGCUGUAGG; higher = faster piRNA-guided slicing of the target. In outline: (§1)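 Active affinity-purified piRISC (1 nM) loaded with one synthetic guide was mixed with a transcribed, DNA-blocked target RNA library (0.1 nM), with or without 500 nM GTSF1 partner protein, in HEPES–potassium acetate buffer at 33 °C for 0–8 or 0–960 min. Uncleaved targets were sequenced, normalised to depth and to weakly complementary targets, and pooled across three trials, with k3 capped at 0.0001 min^-1. The pre-steady-state cleavage rate was determined with a burst-and-steady-state fit.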

The subject of assay [2] is EfPiwi piRISC loaded with L1MC piRNA (26 nt). Nature of the assay: pre-steady-state target cleavage rate (min^-1); auxiliary factor: 500 nM Ephydatia muelleri Gtsf1; guide: L1MC piRNA 5'p-UAACUAAAUACUAUGCAAGCUGUAGG; MIWI and MILI are mouse PIWI proteins and EfPiwi is from a freshwater sponge; tags in brackets are library labels; higher = faster piRNA-guided slicing of the target. In a few lines: as §1
Where [3] appears, read: auxiliary factor: 500 nM mouse GTSF1.
Where [4] appears, read: auxiliary factor: none (no GTSF1).

Turning to UCCUGGAUGAGCAUGCAUAGUAUAUAGUUA, the “pre-steady-state target cleavage rate” value was determined as 0.213 ± 0.022 in assay [1] (setting [3]) and 0.00752 ± 0.0029 in assay [1] (setting [4]).
Consider UCCUGGAUGUGCUUGCUAAGUAUUUAGUUA, for which the “pre-steady-state target cleavage rate” value in assay [1] (setting [3]) is 0.0146 ± 0.0062; in assay [1] (setting [4]) it was 0.00546 ± 0.0023.
In the same order, the values of UCCUGGAUCAGCUUGGAUAGUAUAUAGUUA are 0.124 ± 0.018 and 0.00459 ± 0.0024.
UCCUGGAUGAGGUUGGAUAGUAUUUAGUUA: the “pre-steady-state target cleavage rate” value in assay [1] (setting [3]) worked out at 0.132 ± 0.021; in assay [1] (setting [4]) it was 0.00824 ± 0.0025.
With UCCUGGAUGAGCUUGCAAACUAUUUAGUUA, the “pre-steady-state target cleavage rate” value in assay [1] (setting [3]) worked out at 0.00935 ± 0.0025; in assay [1] (setting [4]), 0.00292 ± 0.0024.
In the same order, the values of UCCUGGAUGUCCUUGGAUAGUAUAUAGUUA are 0.165 ± 0.035 and 0.0038 ± 0.0025.
As for UCCUGGAUCAGCUUGCAUAGUUUUUUGUUA, the results for the “pre-steady-state target cleavage rate” value in assay [1] (setting [3]) and in assay [1] (setting [4]) were 0.0453 ± 0.011 and 0.00417 ± 0.0027, respectively.
For UCCUGGAUGUGCUUCCUUAGUAUUUAGUUA the same measures were 0.0394 ± 0.0077 and 0.00557 ± 0.0022.
As to UCCUGGAUCAGCUUGCAUAGUAUUCUAGUUA, the “pre-steady-state target cleavage rate” value was found to be 0.239 ± 0.034 in assay [1] (setting [3]) and 0.00658 ± 0.0024 in assay [1] (setting [4]).
Consider UCCUGGAUCAGCUUGCAAUGUAUUUAGUAA, for which the “pre-steady-state target cleavage rate” value in assay [1] (setting [3]) is 0.0826 ± 0.014; in assay [1] (setting [4]) it was 0.00611 ± 0.0022.
In the same order, the values of UCCUGCUACUCGUUGCAUAGUAUUUAGUAA are 0.127 ± 0.02 and 0.00373 ± 0.0021.
On to UCCUGCUACCAGCUUGCAUAGUAUUUAGUUA, for which the “pre-steady-state target cleavage rate” value came out at 0.24 ± 0.019 in assay [1] (setting [3]) and 0.0115 ± 0.0033 in assay [1] (setting [4]).
Consider UCCUGGAUCAGCUUGCAAAGUAUUUUGUUA, for which the “pre-steady-state target cleavage rate” value in assay [1] (setting [3]) turned out to be 0.1 ± 0.018; in assay [1] (setting [4]), 0.00456 ± 0.0025.
For the sequence UCCUGGAUGUCGUUGCAUAGUAUAAAGUUA, the figures for the “pre-steady-state target cleavage rate” value in assay [1] (setting [3]) and in assay [1] (setting [4]) were 0.0728 ± 0.018 and 0.00407 ± 0.0022, respectively.
In the same order, the values of UCCUGGAUCAGCUAGCAUUGUAUUUAGUUA are 0.107 ± 0.014 and 0.00287 ± 0.0024.
In the same order, the values of UCCUGGAUGUGCUUGCAUAGUAUUUAAUUA are 0.0357 ± 0.011 and 0.00315 ± 0.003.
In the same order, the values of UCCUGGAUGUGCUUGGAAAGUAUUUAGUUA are 0.0377 ± 0.0067 and 0.00729 ± 0.002.
For UCCUGGAUGUCGUUGCAUAGUAUUUAGUAA, the “pre-steady-state target cleavage rate” value in assay [1] (setting [3]) is 0.191 ± 0.03; in assay [1] (setting [4]) it was 0.00351 ± 0.0029.
UCCUGGAUGUCCUUGCAUAGUUAUUUAGUUA: the entries for the “pre-steady-state target cleavage rate” value in assay [1] (setting [3]) and in assay [1] (setting [4]) were 0.0103 ± 0.0056 and 0.00393 ± 0.0027, respectively.
On to UCCUGCUACAGCUACGAUAGUAUUUAGUUA, for which the results for the “pre-steady-state target cleavage rate” value in assay [1] (setting [3]) and in assay [1] (setting [4]) were 0.243 ± 0.02 and 0.00263 ± 0.0024, respectively.
With UCCUGGAUGUCGAAGCAUGGUAUUUAGUUA, the entries for the “pre-steady-state target cleavage rate” value in assay [1] (setting [3]) and in assay [1] (setting [4]) were 0.0111 ± 0.0048 and 0.00436 ± 0.0021, respectively.
For UCCUGGAUGUGCUUGCAUAGUUAUUUAGUUA, the “pre-steady-state target cleavage rate” value in assay [1] (setting [3]) was determined as 0.0061 ± 0.0048; in assay [1] (setting [4]), 0.00419 ± 0.0033.
In the case of UCCUGGAUGUCGUUGCUUAGUAUAUAGUUA, the “pre-steady-state target cleavage rate” value in assay [1] (setting [3]) was determined as 0.0611 ± 0.014; in assay [1] (setting [4]), 0.0122 ± 0.0029.
As for UCCUGGAUGAGCUUGCAUAGUAUUGUAGUUA, the “pre-steady-state target cleavage rate” value in assay [1] (setting [3]) worked out at 0.0782 ± 0.024; in assay [1] (setting [4]), 0.00469 ± 0.003.
For UCCUGGAUGUCGAAGUAUAGUAUUUAGUUA the same measures were 0.0142 ± 0.004 and 0.00325 ± 0.002.
For UCCUGGAUGUCGAUGCAUAGUUUAUAGUUA, the results for the “pre-steady-state target cleavage rate” value in assay [1] (setting [3]) and in assay [1] (setting [4]) were 0.00501 ± 0.0045 and 0.00379 ± 0.0026, respectively.
For UCCUGGAUGAGCUUGCAUAGAUAUUUAGUUA the same measures were 0.00786 ± 0.0038 and 0.00424 ± 0.0022.
For UCCUGGAUGUCGAUGCAUAGUAGUUUAGUUA the same measures were 0.0201 ± 0.005 and 0.00577 ± 0.0027.
With UCCUGGAUGAGCUUGCAUAGUUUUUUGUUA, the “pre-steady-state target cleavage rate” value in assay [1] (setting [3]) is 0.0139 ± 0.0061; in assay [1] (setting [4]), 0.00346 ± 0.003.
Regarding UCCUGGAUCUGCUUGCAUAGUAUUUACUUA, the “pre-steady-state target cleavage rate” value is 0.0527 ± 0.0096 in assay [1] (setting [3]) and 0.00348 ± 0.0027 in assay [1] (setting [4]).
In the case of UCCUGCUACAGCUUGCUAUGUAUUUAGUUA, the “pre-steady-state target cleavage rate” value in assay [1] (setting [3]) worked out at 0.0638 ± 0.017; in assay [1] (setting [4]) it was 0.00522 ± 0.0021.
For UCCUGGAUGUGCUUGCAUAGUAUCUUAGUUA the same measures were 0.135 ± 0.019 and 0.0069 ± 0.0028.
In the case of UCCUGCUAUAGCUUGCAUAGUAUUUAGUUA, the entries for the “pre-steady-state target cleavage rate” value in assay [1] (setting [3]) and in assay [1] (setting [4]) were 0.221 ± 0.017 and 0.00678 ± 0.0018, respectively.
Take UCCUGGAUGUCCUUGCAUAGUAUUCUAGUUA: the figures for the “pre-steady-state target cleavage rate” value in assay [1] (setting [3]) and in assay [1] (setting [4]) were 0.1 ± 0.022 and 0.00384 ± 0.0034, respectively.
In the same order, the values of UCCUGGAUGUGCUUGCUAGUAUUUAGUUA are 0.00654 ± 0.0035 and 0.00432 ± 0.0028.
On to UCCUGGAUGUCCUUGCUUACUAUUUAGUUA, for which the “pre-steady-state target cleavage rate” value in assay [1] (setting [3]) was 0.016 ± 0.0064; in assay [1] (setting [4]), 0.00305 ± 0.0023.
As to UCCUGGAUGUCGAUGCAUAGUAUCUUAGUUA, the “pre-steady-state target cleavage rate” value in assay [1] (setting [3]) stood at 0.0692 ± 0.013; in assay [1] (setting [4]), 0.00487 ± 0.0024.
For UCCUGGUACAGGUUGCAUAGUAUUUUGUUA the same measures were 0.189 ± 0.042 and 0.0111 ± 0.0045.
In the case of UCCUGGAUGUCCUUGAUAGUAUUUAGUUA, the results for the “pre-steady-state target cleavage rate” value in assay [1] (setting [3]) and in assay [1] (setting [4]) were 0.00551 ± 0.0039 and 0.00337 ± 0.0019, respectively.
In the same order, the values of UCCUGGAUGUGGUUGCAUACUAUUUAGUUA are 0.0175 ± 0.0072 and 0.00525 ± 0.0036.
As for UCCUGGAUGUGCUUGGUUAGUAUUUAGUUA, the “pre-steady-state target cleavage rate” value in assay [1] (setting [3]) was determined as 0.0978 ± 0.017; in assay [1] (setting [4]), 0.01 ± 0.0025.
As to UCCUGGAUGUCGAAGCAUAGUAUGUUAGUUA, the “pre-steady-state target cleavage rate” value stood at 0.0233 ± 0.0059 in assay [1] (setting [3]) and 0.00487 ± 0.0021 in assay [1] (setting [4]).
As for UCCUCCUACAGGUAGCAUAGUAUUUAGUUA, the “pre-steady-state target cleavage rate” value stood at 0.273 ± 0.013 in assay [1] (setting [3]) and 0.00904 ± 0.0021 in assay [1] (setting [4]).
Turning to UCCUGGAUGUCCUUUCAUAGUAUUUAGUUA, the “pre-steady-state target cleavage rate” value in assay [1] (setting [3]) amounted to 0.0723 ± 0.011; in assay [1] (setting [4]), 0.00458 ± 0.0022.
For UCCUGGUACAGCUUGCAAUCUAUUUAGUUA, the “pre-steady-state target cleavage rate” value in assay [1] (setting [3]) came out at 0.0377 ± 0.013; in assay [1] (setting [4]), 0.00455 ± 0.0036.
In the same order, the values of UCCUGGAACAGCUUGCAAAGUUUUUAGUUA are 0.0201 ± 0.0064 and 0.0029 ± 0.0026.
UCCUCCAACAGCAUGCAUAGUAUUUAGUUA: the “pre-steady-state target cleavage rate” value in assay [1] (setting [3]) was 0.282 ± 0.016; in assay [1] (setting [4]), 0.0108 ± 0.0025; in assay [2], 0.0161 ± 0.0047.
With UCCUGGAUGUCGAACCAAAGUAUUUUGUUA, the “pre-steady-state target cleavage rate” value in assay [1] (setting [3]) and in assay [1] (setting [4]) was under 0.0001 in each case.
In the case of UCCUGGAUCAGCUUGCUUAGUAUUAAGUUA, the “pre-steady-state target cleavage rate” value in assay [1] (setting [3]) is 0.129 ± 0.016; in assay [1] (setting [4]), 0.00516 ± 0.0021; in assay [2], 0.00376 ± 0.0025.
As for UCCUGGUACAUGCUUGCAUAGUAUUUAGUUA, the “pre-steady-state target cleavage rate” value in assay [1] (setting [3]) was 0.131 ± 0.018; in assay [1] (setting [4]) it was 0.00627 ± 0.0036.
Take UCCUGGAUGACCUUGCAUAGUAUAUAGUUA: the figures for the “pre-steady-state target cleavage rate” value in assay [1] (setting [3]) and in assay [1] (setting [4]) were 0.167 ± 0.034 and 0.00397 ± 0.0031, respectively.
Regarding UCCUGGAUGAGCUUGGAUAGUUUUUAGUUA, the results for the “pre-steady-state target cleavage rate” value in assay [1] (setting [3]) and in assay [1] (setting [4]) were 0.0261 ± 0.0072 and 0.00424 ± 0.0026, respectively.
In the same order, the values of UCCUGGAUGUGGAAGCAUAGUAUUUAGUAA are 0.0306 ± 0.0062 and 0.00424 ± 0.0024.
Regarding UCCUGGAUGUGCAUGGAUAGUAUUUAGUUA, the results for the “pre-steady-state target cleavage rate” value in assay [1] (setting [3]) and in assay [1] (setting [4]) were 0.11 ± 0.013 and 0.0094 ± 0.0023, respectively.
